Assay results taken from ChEMBL document CHEMBL5308541, “MAIP: An Open-Source Tool to Enrich High-Throughput Screening Output and Identify Novel, Druglike Molecules with Antimalarial Activity” (ACS Med Chem Lett, 2023).
About 540 (0.36%) of roughly 150,000 compounds showed an effect of 50% or more. Shown is part of a subset that was picked to be rich in strong results.

system: Plasmodium falciparum; assay: Primary screen in NF54 nanoGlo assay, in single point, at 2uM, 72h; a lower Z score goes with more inhibition; type: functional, Erythrocyte; conditions: timepoint 72 hour

| SMILES | % Inhibition [%] | Z score |
| --- | --- | --- |
| Cc1nc(N2CCN(CC(=O)NC3CCCCC3)CC2)c2cc[nH]c2n1 | -11 | 2.32 |
| CNc1nc(N2CCN(CC(=O)NC3CCCCC3)CC2)nc2ccccc12 | 80 | -14.07 |
| CCN1CCC[C@@H]1CN(CCN(C)C)C(=O)c1ccc(-c2cncnc2)cc1F | 2 | -0.24 |
| Fc1ccc(N2CCC(N[C@@H]3COC4(CCNCC4)C3)CC2)cc1F | 23 | -4.05 |
| N[C@H]1CC[C@@H](NC2CCN(c3ccc(F)c(F)c3)CC2)CC1 | 53 | -9.21 |
| CCc1ccc(Nc2nc(C(=O)NCCc3c[nH]cn3)nc3ccccc23)cc1 | 7 | -1.15 |
| COc1ccc(-c2cncc(C(=O)NCC3CCN(CCN(C)C)CC3)c2)cc1 | 94 | -16.22 |
| COCCN1CCC(CN(C)C(=O)c2ccc(-c3cncc(N)c3)cc2)CC1 | 2 | -0.4 |
| Cc1cc(O)c(Cl)cc1-c1cccc2c(N)ccnc12 | 82 | -14.53 |
| Cc1cc(O)c(Cl)cc1-c1ccc2ncnc(N)c2c1 | -5 | 0.82 |
| Cc1cc(O)c(Cl)cc1-c1ccc2nccc(N)c2c1 | 91 | -15.94 |
| Cc1cc(O)c(Cl)cc1-c1ncnc2[nH]ccc12 | 1 | -0.29 |
| Cn1ccc2c(-c3cccc4c(N)ccnc34)ccnc21 | 6 | -1.24 |
| OC[C@H](CNCc1cc2ccc(F)cc2[nH]1)c1ccccc1Cl | 41 | -6.28 |
| O[C@@H](CNCc1cc2cc(Cl)c(Cl)cc2[nH]1)c1ccc(F)cc1 | 76 | -13.27 |
| CC(CNc1nc(NCC(C)N2CCOCC2)c2cc(Cl)ccc2n1)N1CCOCC1 (stereo unspecified) | 78 | -13.62 |
| CN1CCN(CCOc2ccccc2CN(C)Cc2cc3cc(F)ccc3[nH]2)CC1 | 73 | -14.51 |
| CCN1CCN(CCOc2ccccc2CN(C)Cc2cccc3cnccc23)CC1 | 7 | -1.54 |
| COc1ccc(-c2ccnc(C3CCN(c4ccnc(C#N)n4)CC3)n2)cc1 | -1 | 0.14 |
| c1ccc(-c2ccnc(C3CCN(CC45CNCC4C5)CC3)n2)cc1 (stereo unspecified) | 89 | -13.57 |
| c1cc(N2CCOCC2)nc(C2CCN(CC34CNCC3C4)CC2)n1 (stereo unspecified) | -8 | 1.26 |

| SMILES | % Inhibition [%] | Z score |
| --- | --- | --- |
| C[C@H]1CN(C2CCOCC2)CCN1C(=O)NCc1cccc(-c2cccnc2)c1 | -1 | 0.29 |
| O=C(NCc1cccc(-c2cccnc2)c1)N[C@H]1CCN(C2CCCCC2)C1 | 51 | -7.77 |
| CC(C)c1ccc(-c2nc(CN3CCCCC3)cc(CN3CCCCC3)c2O)cc1 | 90 | -15.77 |
| Cc1ccc(Nc2ncc(-c3ccc(Cl)c(OC(F)(F)F)c3)cn2)cc1 | -5 | 1 |
| CCN1CCN(c2ccc(CNCc3cccc(O)c3)cc2F)CC1 | 90 | -19.29 |
| CN1CCCN(Cc2ccc(CNCc3cccc(O)c3)cc2)CC1 | 17 | -3.36 |
| Cc1nc2ccccc2c(O)c1CC[C@H](C)NC1CCNCC1 | -3 | 0.51 |
| CCCCN(C)C[C@@H](C)NC(=O)CCCN1CCN(c2ccccc2)CC1 | -5 | 1.09 |
| Cc1ccc(-c2cc(C(=O)N[C@H]3CCCN(C4CCN(C)CC4)C3)n[nH]2)s1 | 5 | -0.79 |
| CN1CCC(N2CCC(NC(=O)c3ccncn3)CC2)CC1 | -17 | 2.56 |
| Cc1ccc(-c2cc(C(=O)NC3CCN(C4CCN(C)CC4)CC3)n[nH]2)cc1C | 95 | -16.77 |
| CCc1oc2ccccc2c1CNC[C@H](O)c1ccc(Cl)cc1 | 98 | -19.37 |
| Cn1cc(CNC[C@H](O)c2ccc(F)c(F)c2)c(-c2cc3ccccc3o2)n1 | 19 | -3.4 |
| CN([C@@H](c1ccccc1)c1ccccc1Br)S(=O)(=O)c1c[nH]c2ncccc12 | 60 | -11.93 |
| C[C@](O)(CNS(=O)(=O)c1c[nH]c2ncccc12)C(c1ccccc1)c1ccccc1 | 4 | -0.63 |
| C[C@@H](c1cccc(-c2cc(N3CCOCC3)nc(N)n2)c1)N1CCCC1 | -1 | 0.25 |
| Cc1ccc2[nH]cc(-c3cc(N4CCCCC4)ncn3)c2c1 | 11 | -2.17 |
| Cc1ccc2[nH]cc(-c3cc(N4CCOCC4)nc(N)n3)c2c1 | 52 | -10.41 |
| NC(=O)c1ccc(CNC(=O)NCC[C@H](O)c2ccccc2)o1 | -10 | 1.46 |
| CC(C)(O)C#Cc1ccc(CN(CC2CCN(C3CCCC3)CC2)C[C@H]2CCCO2)cc1 | -11 | 1.92 |
| CC(C)N1CCN(CCCN2CCN(C)C3(CCCCC3)C2)CC1 | 3 | -0.69 |

| SMILES | % Inhibition [%] | Z score |
| --- | --- | --- |
| Cc1cc(N2CCC(N(C)Cc3ncc(-c4ccccc4C)o3)CC2)nc(C)n1 | -3 | 0.66 |
| CN1CCC(Oc2ccc(NCc3ccc(N(C)C)nc3)cn2)CC1 | -17 | 3.56 |
| CN1CCC(Oc2ccc(NC(=O)c3cn4ccnc4s3)cn2)CC1 | 90 | -15.87 |
| CN1CCC(CNC2CC3CC(C2)N(C(=O)OC(C)(C)C)C3)CC1 (stereo unspecified) | 72 | -15.46 |
| COc1cc2nc(-c3cc(Cl)c(O)cc3C)nc(N)c2cc1OC | 2 | -0.41 |
| COc1cc2nc(-c3ccc(F)c4cccnc34)nc(N)c2cc1OC | 96 | -14.63 |
| COc1ccnc(CN2CC[C@H](Nc3ncccn3)C2)c1OC | -5 | 0.75 |
| Cc1nc(C)c(C)c(N2CC(OCc3ccccc3)C2)n1 | -11 | 1.9 |
| COc1ccc2c(N3CC[C@H](CN4CCCC4)C3)ccnc2c1 | 91 | -15.93 |
| COc1ccc2nccc(N3CCC(O)CC3)c2c1 | 5 | -0.83 |
| COCC1CCN(c2ccnc3cc(F)ccc23)CC1 | 7 | -1.37 |
| CN1CCN(CC2CCN(c3ccnc4ccccc34)CC2)CC1 | 98 | -16.96 |
| CN1CCN(C[C@H]2CCCN(C(=O)c3ccnc4ccccc34)C2)CC1 | 5 | -1.03 |
| CC1(N2CCC2)CCC(NC[C@H]2CCN(Cc3ccccc3)C2)CC1 (stereo partly specified) | 73 | -12.59 |
| c1ccc(CN2CCC[C@H](CNC3CCN(c4ccc5c(c4)OCO5)CC3)C2)cc1 | 14 | -2.53 |
| CC(=O)N1CCC(CNC2CCC(C)(N3CCCC3)CC2)CC1 (stereo unspecified) | -10 | 1.74 |
| Nc1ccnc2ccc(-c3ccc(C(=O)NCC4CCOCC4)cc3)cc12 | 83 | -16.44 |
| OC1CN(c2ccnc3ccccc23)CCC1N1CCN(c2ccccn2)CC1 (stereo unspecified) | -7 | 1.2 |
| O=C(NC1CCN(CCOc2ccc(Cl)cc2)CC1)c1c[nH]c2ccncc2c1=O | 94 | -14.22 |
| CCCCN1CCC(NC(=O)c2c[nH]c3ncccc23)CC1 | -8 | 1.66 |
| CCCc1cc(NCC2(N3CCN(C)CC3)CCCCC2)n2nccc2n1 | -3 | 0.64 |

| SMILES | % Inhibition [%] | Z score |
| --- | --- | --- |
| CNc1cc([C@H]2C[C@@H](NC3CC(C)(C)NC(C)(C)C3)C2)ncn1 | 11 | -1.95 |
| CNc1nc(N[C@H]2CCCN(Cc3ccc(Cl)cc3)C2)nc2c1CCC2 | 49 | -8.5 |
| Cc1cc(N2CCC(NCc3ccc(C(F)(F)F)cc3F)CC2)nc(N)n1 | 10 | -2.1 |
| Cc1cc(N2CCC(N(C)Cc3ccc4nsnc4c3)CC2)nc(N)n1 | 18 | -3.91 |
| Cc1cc(N2CCC(NC3CCCC3Cc3ccc(F)cc3)CC2)nc(N)n1 (stereo unspecified) | 96 | -14.52 |
| CN(C)c1ncc(CN2CCN(c3nsc4ccccc34)CC2)cn1 | 5 | -0.94 |
| O=C(Nc1cnc2c(c1)COCC2)c1cc2c(OC(F)(F)F)cccc2[nH]1 | 93 | -14.17 |
| CN(c1ccccc1)c1ccc(CN2CCN([C@H]3CCNC3)CC2)cc1 | 68 | -13.59 |
| Cc1ocnc1CNC[C@H](O)c1ccc(Cl)c(Cl)c1 | 94 | -18.67 |
| Cn1nc(C(=O)Nc2cnc(CC3CC3)nc2)cc1C(F)(F)F | 1 | -0.26 |
| CCCN1CCC(Nc2cc(C)nc3ccccc23)CC1 | 58 | -8.81 |
| CCC(=O)N1CC[C@H](Nc2cc(C)nc3ccccc23)C1 | -8 | 1.36 |
| Cc1ccc2[nH]c(-c3cc4n(n3)CCN(c3ccnc(N)n3)C4)nc2c1C | 84 | -16.64 |
| CN1CCC(N(C)C[C@H](Nc2ncnc3ccccc23)c2ccccc2)CC1 | 98 | -17.15 |
| C[C@](O)(CN1CCC(NCc2ccccc2)CC1)C(F)(F)F | -6 | 0.96 |
| COc1ccccc1N1CCN(C2CCN(c3ccc(C(=O)N[C@@H](C)c4ccccc4)cc3)CC2)CC1 | -11 | 1.99 |
| OC1(c2ccc(Cl)cc2)CCN(C[C@@H]2CCCN3CCCC[C@H]23)CC1 | 82 | -16.27 |
| CCNc1nc(NCc2ccccc2)c2cn[nH]c2n1 | -6 | 1.21 |
| CC(CCO)CNc1nc(NCC(C)CCO)c2ccccc2n1 (stereo unspecified) | 1 | -0.17 |
| COCCNc1nc(N[C@@H](C)c2ccccc2)c2ccccc2n1 | 52 | -11.2 |
